Assay results as given in PubChem BioAssay AID1531 (NMMLSC, 2009).
Out of some 290,000 compounds screened, about 3,300 (1.1%) were called active. The sample holds actives, similar compounds and a random draw of the others, so the mix is not that of the screen. No stated cut-off is given here; in the data, active means binding response below about 67% or above about 130%; inconclusive means no clear call, values can overlap the other calls; inactive means in between.

Target: Mitogen-activated protein kinase kinase kinase 2 (Homo sapiens) (UniProt Q9Y2U5)
Assay: modulators of MEK5 binding to wildtype MEKK2, primary screen, biochemical, multiplex bead flow cytometry, Alexa488-MEK5 (AID 1531)
Details: Alexa488-MEK5 binding to MEKK2 WT, at 10 µM, actives lie on both sides

Binding response (% of control), active:
c1ccc2c(c1)C(=NC1CCCCC1)NC2=NC1CCCCC1 145%
NC(N)=N/N=C/c1ccc(OCc2ccc(Cl)cc2Cl)cc1 213%
CC(=O)N(C)c1ccc(NC(=O)C(F)(F)F)cc1 -2% [inhibitor]
CC1CN(C(=O)CCC(=O)NCCCN2CCC(Cc3ccccc3)CC2)c2cc(Cl)ccc2O1 (stereo not given) 163%
CN(CC(=O)Nc1cccc(F)c1)CC(=O)Nc1cccc([N+](=O)[O-])c1 691%
CC(C)(C)NC(=O)Cn1cnc([N+](=O)[O-])n1 2% [inhibitor]
Cc1ccc(N(CCC(=O)O)S(=O)(=O)c2cccc(C(F)(F)F)c2)cc1 4% [inhibitor]
Cn1c(C(=O)NCCCN2CCCCC2)cc2sccc21 138%
O=C(OCC1O[C@@H](OC(=O)c2cc(O)c(O)c(O)c2)[C@@H](OC(=O)c2cc(O)c(O)c(O)c2)[C@@H](OC(=O)c2cc(O)c(O)c(O)c2)[C@@H]1OC(=O)c1cc(O)c(O)c(O)c1)c1cc(O)c(O)c(O)c1 (stereo not given in full) 62% [inhibitor]
Cc1onc(-c2ccccc2Cl)c1C(=O)OCC(=O)c1ccccc1 -2% [inhibitor]
Cc1ccccc1C1CC(c2cccs2)=NN1S(C)(=O)=O (stereo not given) 16%
CCn1cc(CN2CCC(C(=O)Nc3cccc(-c4cccc(Cl)c4)c3)CC2)c(C)n1 166%
CC(=O)Nc1ccc(N2CCOCC2)c(C(=O)Nc2cccc(C)c2)c1 -1% [inhibitor]
CN1CCN(c2ccccc2NC(=O)COc2ccc(C3CCCCC3)cc2)CC1 145%
COc1ccc(NC(=O)Cn2nnc(C(=O)NCCc3ccc(OC)c(OC)c3)c2N)cc1 2% [inhibitor]
Cn1c(SCc2nc3ccccc3s2)nnc1-c1ccc2c(c1)OCO2 30% [inhibitor]
CC(C)c1ccc(C(=O)NCCCc2ccccc2)cc1 2% [inhibitor]

Binding response (% of control), inactive:
Cc1ccc(NC(=O)CN(C)CC(=O)Nc2cccc(F)c2)cc1[N+](=O)[O-] 97%
CCc1ccc(S(=O)(=O)Nc2cc3c(cc2N2CCCCC2)n(C)c(=O)c(=O)n3C)cc1 101%
COc1cc(NC(=O)C2=CC(c3ccc(C)cc3)=NS(=O)(=O)N2C)cc(OC)c1OC 105%
Cc1ccc(OCC(=O)OC(C)CN(C)Cc2ccccc2)cc1 (stereo not given) 94%
CCCCN(CC)C(=O)c1ccc2c(c1)OCO2 100%
CCN1C(=NCC(C)C)N[C@@H](CCc2ccccc2)[C@H](C(=O)NCC(C)C)[C@H]1C 103%
O=C(NCc1ccccc1Cl)C1CCN(c2ncnc3c2nc2n3CCCCC2)CC1 102%
COc1ccc(CCNC(=O)CCNS(=O)(=O)c2cc(Br)cnc2N)cc1OC 106%
CC1(C)Cc2c(sc(NC(=O)C(=O)N3CCOCC3)c2C#N)CO1 95%
Cc1cc(CN(C)C(=O)c2cc(COc3ccc(C)c(C)c3)on2)n[nH]1 109%
O=C(COc1ccc([N+](=O)[O-])cc1)Nc1cccc(C(=O)Nc2ccccc2C(=O)O)c1 94%
CCCCOc1ccc(C(=O)NN2CCN(C)CC2)cc1 99%
CC(C)c1c(C(=O)N/N=C/c2ccccc2C(=O)O)nnn1-c1nonc1N 102%
CC(=O)N(CCCN(C)C)c1nc2ccc(C)cc2s1 104%
CC(NS(=O)(=O)c1ccc(Cl)cc1)C(=O)Nc1ccc2c(c1)OCCO2 (stereo not given) 97%
Cc1c(C(=O)NC2CCCCC2)oc2ccccc12 108%
COc1ccc(NC(=O)CN2C(=O)COc3ccc(S(=O)(=O)N4CCOCC4)cc32)cc1 97%
COC(=O)c1cc(NC(=O)c2ccco2)ccc1N1CCOCC1 99%
Cc1ccc2c(c1)N(CC(=O)N1CCC(O)CC1)C(=O)CO2 94%
O=C(NC(=S)NC1CCCCC1)c1ccc(Cl)cc1 103%
O=C(NC1CCCC1)C1CCN(C(=O)Nc2cccc(Cl)c2)CC1 110%
COc1ccc(C(=O)Nc2ccnn2C2CCN(Cc3ccncc3)CC2)cc1 101%
O=C(CC1SCCNC1=O)Nc1ccc(Cl)cc1 (stereo not given) 87%
S=C(NCc1ccc(Cl)cc1)NC1CCCCC1 106%
O=[N+]([O-])c1ccccc1NCc1ccccc1Cl 66%
CCOC(=O)N1CCC(NC(=O)CCc2ccccc2)CC1 107%
COC(=O)C(C)n1cnc2c(nnn2-c2cccc(Cl)c2)c1=O (stereo not given) 106%
Cc1cccc(C)c1NC(=O)N1CC(C)OC(C)C1 (stereo not given) 107%
COc1ccc(N2CCN(CCNC(=O)Nc3cc(Cl)ccc3Cl)CC2)cc1 113%
COC(=O)CCCC1=CC2=CC(=O)C(C)(OC(=O)c3cccs3)C(=O)C2=CN1c1cccc(C#N)c1 (stereo not given) 96%
CCOC(=O)CSc1nc2ccc(C)cc2n2cnnc12 96%
COc1ccccc1NC(=O)CN(c1ccccc1OC)S(=O)(=O)c1ccccc1 99%
O=C(COc1cc2oc(=O)c3c(c2cc1Cl)CCC3)NCCCN1CCOCC1 100%
CCOC(=O)c1ccc(NC(=O)c2c(N)n(C)c(=O)[nH]c2=O)cc1 98%
COC(=O)C1(C)CC1(c1ccccc1)c1ccccc1 (stereo not given) 104%
CC(C(=O)N1CCN(c2ccccc2F)CC1)c1ccc([N+](=O)[O-])cc1 (stereo not given) 111%
Cc1onc(-c2ccccc2Cl)c1C(=O)NCCn1ccc2ccccc21 98%
O=C(NCC1CC1)c1onc(CSc2ccccc2)c1C(=O)NCC1CC1 95%
Cc1cc(C)c(NC(=O)c2oc3ccccc3c2COc2ccccc2)c(C)c1 100%
COCCCNC(=S)N1CCN(c2nc(-c3cccc(OC)c3)cs2)CC1 95%
CCOC(=O)/C=C/c1ccc(C(F)(F)F)cc1S(=O)(=O)NC(C)(C)C 93%
CCn1c(SCC(=O)Nc2ccc3c(c2)OCCO3)nnc1-c1ccncc1 106%
NC(=O)c1oc2ccccc2c1NC(=O)CS(=O)(=O)c1ccccc1 106%
CN(C)Cc1c(O)ccc2c(=O)c(-c3ccccc3Cl)coc12 112%
COc1ccccc1C(=O)Nc1ccnn1C1CCN(Cc2cnn(C)c2)CC1 88%
Cc1cccc(OCC(=O)NCCCNC(=O)c2ccccn2)c1 98%
Cc1ccc(-n2ncc3c2CC(C)(C)CC3NC(=O)Cc2c(C)noc2C)cc1 (stereo not given) 100%
CCC(C(=O)NCc1cccnc1)n1nc(C)c2sc3ccccc3c2c1=O (stereo not given) 103%
CSc1nc2ccc(S(=O)(=O)N3CCc4ccccc43)cc2s1 98%
COc1ccc(C2CC(c3cccs3)=NN2c2ccccc2)cc1 (stereo not given) 81%
O=[N+]([O-])c1ccc(N/N=C/c2ccccc2)cc1 99%
O=C(NC1CC1)C1=C[C@H](c2coc3ccccc3c2=O)C[C@H](OCCCCO)O1 108%
O=C(NCCCN1CCOCC1)c1cc(-c2ccc(Cl)cc2)on1 103%
CCCCCCCCCCCCN1[C@@H](CC(C)=O)c2cc(F)cc(F)c2S1(=O)=O 103%
O=C(OCC(=O)N1CCN(C(=O)c2ccco2)CC1)c1cccc(O)c1 106%
Cc1c(CCO)sc[n+]1CC(=O)OC12CC3CC(CC(C3)C1)C2 97%
O=C(c1ccc(Cl)cc1)n1cnc2ccccc21 106%
COC(=O)c1c(NC(=O)CCCC(=O)O)sc2c1CCCCC2 98%
C(=N\N1CCN(c2ccccn2)CC1)/C1=C(N2CCOCC2)C(=C/c2ccccc2)/CC1 104%
COc1ccccc1C(C)NC(=O)Cc1ccsc1 (stereo not given) 104%
COc1ccc(CNC(=O)C2CCN(S(=O)(=O)c3ccc(SC)cc3)CC2)cc1 105%
COc1ccccc1CC(=O)NCCc1c[nH]c2ccccc12 101%
COc1ccc(NC(=O)CSc2nc3ccccc3c(=O)n2C)cc1 105%
CCOc1ccc(NC(=O)Nc2ccc(N(C)C(C)=O)cc2)cc1 97%
Cc1ccc2c(c1)N(CC(=O)NCCc1ccc(Cl)cc1)C(=O)c1cccnc1O2 98%
Cc1ccc(C)c(OCc2cc(C(=O)N3CCN(c4cnccn4)CC3)no2)c1 93%
CCCOc1ccc(Cl)cc1Nc1nc(NCCO)nc(N2CCCC2)n1 112%
Cc1cccc(N(C(=O)c2sc(C)nc2C)C(C(=O)NCC2CCCO2)c2ccccc2)c1 (stereo not given) 106%
CN(CCc1ccccc1)c1ccc([N+](=O)[O-])cn1 102%
O=C(Nc1ccccc1-c1ccccc1)c1ccccc1[N+](=O)[O-] 106%
CC1CN(S(=O)(=O)c2cccc(C(F)(F)F)c2)CN1C(=O)N1CCOCC1 (stereo not given) 95%
CS(=O)(=O)Nc1cccc(C2=NN(S(=O)(=O)c3ccccc3)C(c3cccs3)C2)c1 (stereo not given) 94%
Cc1ccc2nc(N(CCN(C)C)C(=O)C3=COCCO3)sc2c1 113%
COC(C[C@@H](O)C[C@H](O)[C@H](C)OCc1ccccc1)OC 92%
O=C(COc1ccc([N+](=O)[O-])cc1)Nc1ccc(N2CCCC2)cc1 103%
O=C(NCCNc1ccccc1[N+](=O)[O-])c1ccccc1F 105%
CN(CC1CCCO1)S(=O)(=O)c1ccc(C(=O)Nc2ccc(F)cc2)cc1 (stereo not given) 98%
CCOc1ccc(C(=O)COC(=O)c2ccc(-n3cnnn3)cc2)cc1 99%
